The results in this text go back to PubChem BioAssay.

Inconclusive results are not listed. Calls of active or inactive are those of the source. Unless noted, cut-off not given; nearly all actives show AC50 up to about 26 µM.

A short description of assay [1]: viability loss in pontine glioma line – cell-based, SU-DIPG-XIII, MIPE5.0, CellTiter-Glo, qHTS, dose response (AID 1347064; cut-off not given, nearly all actives have AC50 up to about 23 µM;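 on AC50: cells exposed to compound for 48 hours before the viability read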). As to conditions: CellTiter-Glo ATP luminescence.
Assay [2] is described as follows: viability loss in pontine glioma line – cell-based, SU-DIPG-XXV, MIPE5.0, CellTiter-Glo, qHTS, dose response (AID 1347065).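 Further: cells exposed to compound for 48 hours before ATP readout.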 The following applies: CellTiter-Glo ATP luminescence.
Assay [3] in a line: growth inhibition of DIPG cells – cell-based, MIPE5.0 library, qHTS (AID 1347068; cut-off not given, nearly all actives have IC50 up to about 30 µM;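 on IC50: cells exposed to compound for 48 hours before viability readout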). As to conditions: SU-DIPG-XXV viability.
Assay [4] can be described thus: JHH-DIPG-1 glioma cell viability, MIPE5.0 library, CellTiter-Glo luminescence, qHTS (AID 1347067).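 Further: cells exposed to compound for 48 hours before readout.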 The following applies: JHH-DIPG-1 glioma viability, CellTiter-Glo ATP luminescence. On the technique in general: In ATP-based viability assays light output follows the ATP content of the culture.
A short description of assay [5]: growth inhibition of DIPG cells – cell-based, MIPE4.0 library, CellTiter-Glo luminescence, qHTS (AID 1347066; cut-off not given, nearly all actives have AC50 up to about 30 µM;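 further: cells exposed to compound for 48 hours before readout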). As to conditions: SU-DIPG-VI viability, CellTiter-Glo ATP luminescence.
Assay [6] in a line: viability loss with induced miR-34 in A549 – imaging, A549 dox-inducible miR-34, nuclei and caspase counts, primary screen (AID 1347080;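 active means compounds whose cell count with miR-34 switched on is under 0.7 times the count with it off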). As to conditions: A549 miR-34 inducible, Hoechst nuclei count, 48 h.
The nature of assay [7]: MELAS cybrid and Rieske KO viability enhancers – cell-based, MELAS cybrids, Rieske KO mouse fibroblasts, CellTiter-Glo, primary screen (AID 1508586;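 active means mean z-score across replicates of 1.96 or higher in either the MELAS or the Rieske mutant cell line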;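 further: z relative to plate mean and SD of compound and empty wells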). As to conditions: low glucose.
Assay [8] in a line: compounds altering HSF1 focus formation in cells – imaging, Selleck Cancer Library (AID 1347162; in the data active means plate-normalised HSF1 focus index below about 0.46). The following applies: human cells, HSF1 nuclear foci imaging, at 10 µM; SSMD: measured here: HSF1 foci SSMD mean; cell count: measured here: cell number; plate-normalised HSF1 focus index: stronger effect = lower value.
Where [9] appears, read: stronger effect = lower value, cell number ratio, induced over uninduced.
The mark [10] stands for this setting: measured here: relative caspase fold change +Dox/-Dox.
Setting [11] is: measured here: total cells with miR-34 induction, stronger effect = lower value.
[12] abbreviates: measured here: total cells without miR-34 induction.
Where [13] appears, read: MELAS cybrid survival, CellTiter-Glo 48 h, stronger effect = higher value.
Where [14] appears, read: Rieske KO mouse fibroblast survival, CellTiter-Glo 72 h.

`COc1cccc(-c2ccc(NC(=O)C3=C(C(=O)O)CCC3)c(F)c2)c1`: the call in assay [1], in assay [2] and in assay [3] was inactive.

Turning to `Cc1ccc(NS(=O)(=O)c2ccc3c(c2)C2C=CCC2C(c2ccc(C(=O)O)cc2)N3)cc1C` (centres undefined), the outcome in assay [1], in assay [4] and in assay [3] was inactive.

For `CN(C)S(=O)(=O)c1ccc2c(c1)C(=Cc1cc3c([nH]1)CCCC3)C(=O)N2`, the compound was classed as inactive in assay [1] and in assay [5].

For orientation: AC50 means the concentration giving half of the maximal activity seen. What is called IC50 is the concentration needed to halve the response being measured. For the compound `C=CC(=O)Nc1cccc(Sc2nc(Nc3ccc(N4CCN(C)CC4)cc3)ncc2Cl)c1`, the AC50 in assay [1] was 2.09 µM (active); in assay [2], 1.48 µM (active); in assay [4] it was 4.17 µM (active). Moreover, in assay [3], the IC50 was 1.66 µM (active). Moreover, the fold change was 0.881 (inactive) in assay [6] (setting [9]) and 1.05 in assay [6] (setting [10]). Also, the cell count was 4990 in assay [6] (setting [11]) and 5660 in assay [6] (setting [12]). Also, the figures for the z-score in assay [7] (setting [13]) and in assay [7] (setting [14]) were -0.417 (inactive) and 0.935, respectively.

With `O=C(/C=C/C#Cc1cccc(NS(=O)(=O)c2ccccc2)c1)NO`, the AC50 in assay [1] is 1.29 µM (active). For the same compound, the AC50 in assay [2] is 1.82 µM (active). Moreover, in assay [4], the AC50 was 1.82 µM (active). For the same compound, in assay [8], the SSMD was -2.13, the cell count stood at 6610 and the plate-normalised HSF1 focus index was 0.874 (inactive).

For the compound `C=C1[C@H](OC(=O)/C=C(\C)CC)C[C@@H](C(C)C)[C@@H]2[C@H]([C@@H](C)OC(C)=O)C(=O)C[C@@H]12`, the AC50 in assay [1] and in assay [4] was 18.6 µM (active) each time. The result in assay [3] was inactive.

For the compound `COc1cc(N2CCN(C)CC2)ccc1Nc1nccc(-c2cn(C)c3cnccc23)n1`, the AC50 in assay [1] is 10.5 µM (active); in assay [2], 13.2 µM (active); in assay [4] it was 18.6 µM (active). Moreover, the compound was called inactive in assay [3]. The fold change in assay [6] (setting [9]) was 0.785 (inactive); in assay [6] (setting [10]) it was 1.02. For the same compound, the values for the cell count in assay [6] (setting [11]) and in assay [6] (setting [12]) were 4990 and 6360, respectively. Moreover, the z-score in assay [7] (setting [13]) was 1.95 (inactive); in assay [7] (setting [14]), -5.23.

Consider `CC1(N)CCN(c2cccnc2NC(=O)c2nc(-c3ncccc3C(F)(F)F)cnc2N)CC1`, for which the call in assay [1] and in assay [4] was inactive.

For `CN1CCC(COc2cnc(-c3cccc(Cn4nc(-c5cccc(C#N)c5)ccc4=O)c3)nc2)CC1`, the AC50 was 26.3 µM (active) in assay [2] and 29.5 µM (active) in assay [4]. In addition, in assay [5], the call was inactive.

On to `CN(C)CCCOc1ccc(-c2ccc3ncc4c(c3c2)n(C2CCOCC2)c(=O)n4C)cn1`, for which the AC50 in assay [2] was 5.74 µM (active). Besides, the compound was classed as inactive in assay [4].
